# Results from PubChem BioAssay (NCI).
# About 83,000 compounds went through this panel and 20% of them were active in at least one assay; those are over-represented in the sample as a whole.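 Plates (96-well) were seeded with cells, treated with compound at one concentration, and incubated for 48 hours before percent growth was determined.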 Values without a mark were called inactive. Activity calls are given as the source filed them. The calls were made as follows: active = growth percent below 10; inactive = the rest.
# Legend:
# Test in all cases: NCI-60 one-dose screen, 48 h (100 = growth as untreated, 0 = no growth, -100 = all killed)
# Settings in all cases: 10 µM unless noted
# [1] = test system: NCI-H23 lung
# [2] = test system: NCI-H226 lung
# [3] = test system: NCI-H322M lung
# [4] = test system: HOP-62 NSCLC
# [5] = test system: HOP-92 NSCLC
# [6] = test system: NCI-H522 lung
# [7] = test system: A549/ATCC NSCLC
# [8] = test system: 786-0 renal
# [9] = test system: COLO 205 colon
# [10] = test system: DU-145 prostate
# [11] = test system: MALME-3M melanoma
# [12] = test system: MDA-MB-231 breast
# [13] = test system: RXF 393 renal
# [14] = test system: SF-268 CNS
# [15] = test system: SF-295 CNS
# [16] = test system: SF-539 CNS
# [17] = test system: UACC-257 melanoma
# [18] = test system: M14 melanoma
# [19] = test system: NCI-H460 lung
# [20] = test system: K-562 leukemia
Structure (SMILES),growth [1],growth [2],growth [3],growth [4],growth [5],growth [6],growth [7],growth [8],growth [9],growth [10],growth [11],growth [12],growth [13],growth [14],growth [15],growth [16],growth [17],growth [18],growth [19],growth [20]
Cc1cc(N2CCSCC2)nc(NC2CCCC(Nc3ccnc4cc(Cl)ccc34)C2)n1 (stereo not given),35.1%,18.2%,-28.8% (active),-46.2% (active),-66.1% (active),-52.5% (active),7.52% (active),-91.6% (active),-74.8% (active),19.7%,-86.1% (active),-75.7% (active),-73.7% (active),-39.9% (active),-78.6% (active),-93.1% (active),-79.3% (active),-88.5% (active),–,–
COc1ccc(O)c(N=Nc2nccs2)c1,87.9%,92.2%,91.4%,94.2%,49.4%,88.2%,91.1%,70.6%,94.8%,94.9%,102%,39.3%,87.9%,67.9%,103%,96.8%,93.7%,105%,–,–
COc1ccc2c(c1)O/C(=C\c1cccc(OCC(=O)Nc3nc4c(s3)CCCC4)c1)C2=O,37.8%,86.9%,–,103%,-23.4% (active),-91.4% (active),94.6%,89.9%,113%,42.8%,109%,65.9%,-15.4% (active),89.4%,75.8%,87.8%,95.1%,90.9%,115%,24.5%
COc1cc(/C=C/C(=O)c2ccc(O)c(CN3CCN(c4cc5c(cc4F)c(=O)c(C(=O)O)cn5C4CC4)CC3)c2)cc(OC)c1OC,42.8%,76.9%,–,72.3%,81.2%,27.6%,43.1%,49.8%,106%,24.6%,74.3%,76.7%,28.1%,54.9%,86.5%,49.6%,64.5%,48.8%,34.8%,10.6%
COc1cc2nc(N3CCCC3)nc(NCC3CCCCC3)c2cc1OC,57.3%,80.1%,–,74.7%,-16.9% (active),-57.2% (active),6.9% (active),-82.5% (active),-86.2% (active),36.2%,-87.8% (active),-39.9% (active),-84% (active),74.4%,-70.9% (active),-84.2% (active),-82.8% (active),-79.3% (active),-45% (active),-9.67% (active)
CCOc1nc(-c2ccccc2)cc2c(O)c(C(=O)N/N=C/c3ccc(O)cc3O)[nH]c(=O)c12,3.35% (active),26.4%,–,27.1%,-12.1% (active),10.8%,46.2%,14.4%,15.9%,23.4%,–,43.2%,-35.2% (active),16.3%,19.3%,16%,-29.1% (active),21.5%,61.6%,31.5%
N#Cc1nnn(-c2ccc(S(N)(=O)=O)cc2)c1NC(=O)CCl,100%,95.5%,–,92.2%,96.1%,95%,92.9%,98%,110%,107%,102%,102%,109%,97.6%,98.2%,98.8%,89%,95.4%,104%,–
COC(=O)c1cccc(NC(=O)c2ccc(-c3cccc(N)c3)o2)c1,97.5%,85.8%,–,104%,106%,81.8%,100%,109%,112%,110%,91.1%,99.4%,102%,100%,98.4%,92.6%,112%,112%,102%,94.9%
O=C(CN1CCCCC1)Nc1ccc2oc(=O)ccc2c1,97.5%,95.8%,105%,99.7%,91.3%,84.6%,100%,107%,119%,113%,106%,105%,113%,97.5%,106%,129%,96.3%,106%,–,–
CSc1ccc(SC2c3ccc(C)cc3Oc3nc(N)c(C#N)c(N)c32)cc1 (stereo not given),-74.2% (active),-88.7% (active),–,-27.8% (active),-67.6% (active),-91.1% (active),0.603% (active),-96.6% (active),-76.7% (active),-88.7% (active),-94% (active),-90.5% (active),-70.2% (active),-26.1% (active),15.3%,-86.7% (active),-76.3% (active),-81.6% (active),-72.5% (active),–
CC1SC(c2ccc(N(C)C)cc2)N(NC(=O)C(O)(c2ccccc2)c2ccccc2)C1=O (stereo not given),98.5%,105%,–,97.1%,74.6%,84.6%,79.6%,97.7%,102%,97.2%,87.6%,99.1%,118%,141%,27.9%,96.7%,106%,96%,144%,86.1%
CC[C@H]1OC(=O)[C@H](C)[C@@H](O[C@H]2C[C@@](C)(OC)[C@@H](O)[C@H](C)O2)[C@H](C)[C@@H](O[C@@H]2O[C@H](C)C[C@H](N(C)C)[C@H]2O)[C@](C)(O)C[C@H](C)CN(C)[C@H](C)[C@@H](O)[C@]1(C)O,93.7%,103%,–,97.7%,67.5%,104%,104%,91.7%,45.6%,109%,92%,55.2%,85.5%,99.1%,108%,102%,124%,96.4%,102%,108%
C=CC(=O)Nc1cccc(-c2nc(SC)nc(NCc3ccccc3)c2C#N)c1,61.1%,46.8%,–,73.9%,48.1%,31.2%,53.4%,66%,98%,60.8%,66.4%,62.4%,21.9%,49%,67.8%,67.7%,64.9%,71.3%,84%,60%
N#CN1CCC[C@H]1C(=O)N1CCc2c(-c3[nH]nc4ncccc34)cccc21,4.9% (active),-29.1% (active),–,-10.1% (active),-21.6% (active),-51.7% (active),3.83% (active),9.59% (active),-77.5% (active),0.94% (active),24%,3% (active),-19.7% (active),7.17% (active),-14.3% (active),-36.9% (active),16.5%,-23.4% (active),3.48% (active),4.49% (active)
Cn1nc(N)c2cc([C@@H]3Nc4ccc5[nH]ncc5c4[C@H]4C5CCC(C5)[C@@H]34)ccc21 (stereo not given in full),26.9%,30.6%,–,46.9%,105%,17.9%,28.5%,34.7%,2.47% (active),18.8%,52.7%,48.5%,-11.1% (active),42.5%,9.61% (active),-15.5% (active),77.4%,3.16% (active),2.68% (active),9.76% (active)
COc1cc2c(cc1O)CC[C@@H]1[C@@H]2CC[C@]2(C)[C@@H](NCCN(C)C)CC[C@@H]12,–,-86.2% (active),-91.6% (active),-76.3% (active),-81.7% (active),-94.3% (active),-81.6% (active),-84.3% (active),-71% (active),-94.3% (active),-72.5% (active),-82.6% (active),-95.7% (active),-78.8% (active),-88.5% (active),-86.5% (active),-84.9% (active),-63.7% (active),-84.7% (active),–
CCC#CC[C@H](O)C/C=C1/C(=O)C=C[C@@H]1C/C=C\CCCC(=O)OC,–,-62.8% (active),48.1%,-8.26% (active),35.8%,-90.1% (active),32.6%,-28.3% (active),-23% (active),23%,23.4%,12.7%,-74.1% (active),23.8%,-25.6% (active),-5.91% (active),-6.54% (active),5.13% (active),-34.6% (active),–
